Assay results reported in the supplement of paper PMC6897291.

Experiments:
U-2932 [1] = assay: growth inhibition by drug alone (1 - RLU/untreated control) (fraction); higher = stronger inhibition; details: 177Lu-lilotomab satetraxetan 0 ug/ml
Procedure, shortened: (§1)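 Compound doses on the pre-printed Selleck Cambridge Cancer Compound library plates were 10/100 nM for RIVA cells and 10/1,000 nM for U-2932 cells, seeded at 3,000 cells/well. Before seeding, cells were washed after 18 h with or without a radiolabelled anti-CD37 antibody conjugate (~600 MBq/mg; 0.5 µg/ml RIVA, 1 µg/ml U-2932). Growth inhibition was derived from RealTime-Glo luminescence relative to untreated no-drug control wells. Readings were taken daily starting on day 3, each after 1 h at 37°C, and each well's RLU was divided by the mean of 48 such wells per plate and subtracted from 1.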

RIVA [2] = assay: as above; details: 177Lu-lilotomab satetraxetan 0 ug/ml
Procedure, shortened: as §1

U-2932 [3] = assay: growth inhibition by drug plus 177Lu-lilotomab satetraxetan (1 - RLU/untreated control) (fraction); higher = stronger inhibition; details: 177Lu-lilotomab satetraxetan 1 ug/ml
Procedure, shortened: as §1

RIVA [4] = assay: as above; details: 177Lu-lilotomab satetraxetan 0.5 ug/ml
Procedure, shortened: as §1

Compound	growth inhibition by drug alone (U-2932 [1]; 10 nM, time (day): 3)	growth inhibition by drug alone (U-2932 [1]; 10 nM, time (day): 4)	growth inhibition by drug alone (U-2932 [1]; 10 nM, time (day): 5)	growth inhibition by drug alone (U-2932 [1]; 10 nM, time (day): 6)	growth inhibition by drug alone (U-2932 [1]; 1000 nM, time (day): 3)	growth inhibition by drug alone (U-2932 [1]; 1000 nM, time (day): 4)	growth inhibition by drug alone (U-2932 [1]; 1000 nM, time (day): 5)	growth inhibition by drug alone (U-2932 [1]; 1000 nM, time (day): 6)	growth inhibition by drug alone (RIVA [2]; 10 nM, time (day): 3)	growth inhibition by drug alone (RIVA [2]; 10 nM, time (day): 4)	growth inhibition by drug alone (RIVA [2]; 10 nM, time (day): 5)	growth inhibition by drug alone (RIVA [2]; 10 nM, time (day): 6)	growth inhibition by drug alone (RIVA [2]; 100 nM, time (day): 3)	growth inhibition by drug alone (RIVA [2]; 100 nM, time (day): 4)	growth inhibition by drug alone (RIVA [2]; 100 nM, time (day): 5)	growth inhibition by drug alone (RIVA [2]; 100 nM, time (day): 6)	growth inhibition by drug plus 177Lu-lilotomab satetraxetan (U-2932 [3]; 10 nM, time (day): 3)	growth inhibition by drug plus 177Lu-lilotomab satetraxetan (U-2932 [3]; 10 nM, time (day): 4)	growth inhibition by drug plus 177Lu-lilotomab satetraxetan (U-2932 [3]; 10 nM, time (day): 5)	growth inhibition by drug plus 177Lu-lilotomab satetraxetan (U-2932 [3]; 10 nM, time (day): 6)	growth inhibition by drug plus 177Lu-lilotomab satetraxetan (U-2932 [3]; 1000 nM, time (day): 3)	growth inhibition by drug plus 177Lu-lilotomab satetraxetan (U-2932 [3]; 1000 nM, time (day): 4)	growth inhibition by drug plus 177Lu-lilotomab satetraxetan (U-2932 [3]; 1000 nM, time (day): 5)	growth inhibition by drug plus 177Lu-lilotomab satetraxetan (U-2932 [3]; 1000 nM, time (day): 6)	growth inhibition by drug plus 177Lu-lilotomab satetraxetan (RIVA [4]; 10 nM, time (day): 3)	growth inhibition by drug plus 177Lu-lilotomab satetraxetan (RIVA [4]; 10 nM, time (day): 4)	growth inhibition by drug plus 177Lu-lilotomab satetraxetan (RIVA [4]; 10 nM, time (day): 5)	growth inhibition by drug plus 177Lu-lilotomab satetraxetan (RIVA [4]; 10 nM, time (day): 6)	growth inhibition by drug plus 177Lu-lilotomab satetraxetan (RIVA [4]; 100 nM, time (day): 3)	growth inhibition by drug plus 177Lu-lilotomab satetraxetan (RIVA [4]; 100 nM, time (day): 4)	growth inhibition by drug plus 177Lu-lilotomab satetraxetan (RIVA [4]; 100 nM, time (day): 5)	growth inhibition by drug plus 177Lu-lilotomab satetraxetan (RIVA [4]; 100 nM, time (day): 6)
O=C(NCCS(=O)(=O)c1ccc(C(F)(F)F)cn1)c1ccc(Cl)cc1	-0.00204	-0.0169	-0.0367	-0.101	0.00453	0.00465	-0.0415	0.00213	-0.0219	-0.049	-0.0699	-0.142	-0.409	-0.334	-0.354	-0.458	-0.0322	0.0392	0.0668	0.0664	-0.0112	0.0515	0.0729	0.179	0.548	0.553	0.579	0.579	0.416	0.503	0.517	0.521
Oc1nc(-c2ccc(C(F)(F)F)cc2)nc2c1CSCC2	0.0264	0.0499	-0.0107	-0.0367	0.0107	0.081	0.0386	-0.0985									-0.00592	0.0339	0.0301	0.0994	-0.0747	0.0641	0.0547	0.062	0.347	0.483	0.51	0.519	0.424	0.518	0.521	0.496
COc1c(C)c2c(c(O)c1C/C=C(\C)CCC(=O)O)C(=O)OC2 [Mycophenolic (Mycophenolate)]	0.183	0.162	0.104	0.147	0.779	0.83	0.78	0.716									0.128	0.131	0.191	0.311	0.759	0.81	0.733	0.662	0.534	0.601	0.625	0.635	0.712	0.719	0.736	0.739
CC(C)n1nc(-c2ccc3oc(N)nc3c2)c2c(N)ncnc21	0.366	0.275	0.188	0.215	0.912	0.912	0.917	0.929									0.352	0.294	0.31	0.355	0.908	0.905	0.918	0.937	0.595	0.576	0.586	0.587	0.816	0.84	0.835	0.833
Cc1ccnc(NS(=O)(=O)c2ccc(NC(=O)Nc3ccc(S(=O)(=O)Nc4nccc(C)n4)cc3)cc2)n1	0.175	0.112	-0.00245	-0.0763	0.114	0.089	-0.0667	-0.0262									0.0395	0.0885	0.162	0.182	0.099	0.13	0.195	0.303	0.581	0.617	0.633	0.636	0.492	0.533	0.541	0.545
CNC(=O)[C@@H](NC(=O)[C@H](CC(C)C)[C@H](O)C(=O)NO)C(C)(C)C [Marimastat]	-0.0984	-0.0992	-0.103	-0.269	-0.124	-0.117	-0.167	-0.336									-0.127	-0.0607	0.00218	0.096	-0.0404	-0.014	0.0136	0.157	0.34	0.438	0.469	0.492	0.34	0.431	0.449	0.457
Cc1[nH]c2ccccc2c1CCNCc1ccc(/C=C/C(=O)NO)cc1 [Panobinostat]	0.545	0.448	0.353	0.31	0.98	0.982	0.982	0.983									0.585	0.524	0.461	0.445	0.979	0.981	0.983	0.986	0.93	0.93	0.939	0.944	0.987	0.988	0.988	0.987
COc1cc(Nc2ncc(F)c(Nc3ccc4c(n3)N(COP(=O)(O)O)C(=O)C(C)(C)O4)n2)cc(OC)c1OC	-0.000834	-0.000602	0.00162	0.0946	0.00804	-0.00449	-0.047	-0.0248									0.0179	0.0218	0.0539	0.209	-0.0117	0.00967	0.0277	0.162	0.382	0.517	0.542	0.553	0.413	0.448	0.452	0.437
COc1ccc(CNC(=O)Nc2ncc([N+](=O)[O-])s2)cc1	-0.00788	-0.00166	0.0195	0.136	0.0779	0.0745	0.0965	0.0679									-0.0555	-0.0169	0.0364	0.187	0.116	0.138	0.159	0.289	0.496	0.573	0.599	0.609	0.44	0.479	0.489	0.47
O=C(c1cc(Cc2n[nH]c(=O)c3ccccc23)ccc1F)N1CCN(C(=O)C2CC2)CC1 [Olaparib (AZD2281)]	0.0127	-0.023	-0.0205	0.0558	-0.0113	0.025	0.0248	0.0776	-0.144	-0.15	-0.137	-0.143	-0.228	-0.239	-0.25	-0.231	-0.0255	0.035	0.0896	0.188	0.0503	0.108	0.156	0.315	0.539	0.593	0.618	0.613	0.39	0.482		
